Data from ChEMBL document CHEMBL3433997, “St. Jude Leishmania screening dataset” (2016).

Columns and labels:
Format in all cases: functional
[1] = target: Solute carrier family 2, facilitated glucose transporter member 1 (Homo sapiens) (UniProt P11166); assay: ST_JUDE_LEISH: Cytotoxicity at 2uM final concentration against transgenic Leishmania Mexicana promastigotes LmGLUT1 that are glucose transport deficient and complemented with the human glucose transporter GLUT1. Activity is measured by DNA content using SYBR green in vitro
[2] = target: Hexose transporter 1 (Plasmodium falciparum) (UniProt O97467); assay: ST_JUDE_LEISH: Cytotoxicity at 2uM final concentration against transgenic Leishmania Mexicana promastigotes LmPfHT that are glucose transport deficient and complemented with the Plasmodium falciparum hexose transporter. Activity is measured by DNA content using SYBR green in vitro
[3] = target: Glucose transporter (Leishmania mexicana) (UniProt O61059); assay: ST_JUDE_LEISH: Cytotoxicity at 2uM final concentration against transgenic Leishmania Mexicana promastigotes LmGT2 that are glucose transport deficient and complemented with the L. Mexicana glucose transporter 2. Activity is measured by DNA content using SYBR green in vitro

Sequence of Solute carrier family 2, facilitated glucose transporter member 1 (Homo sapiens) (P11166 whole entry): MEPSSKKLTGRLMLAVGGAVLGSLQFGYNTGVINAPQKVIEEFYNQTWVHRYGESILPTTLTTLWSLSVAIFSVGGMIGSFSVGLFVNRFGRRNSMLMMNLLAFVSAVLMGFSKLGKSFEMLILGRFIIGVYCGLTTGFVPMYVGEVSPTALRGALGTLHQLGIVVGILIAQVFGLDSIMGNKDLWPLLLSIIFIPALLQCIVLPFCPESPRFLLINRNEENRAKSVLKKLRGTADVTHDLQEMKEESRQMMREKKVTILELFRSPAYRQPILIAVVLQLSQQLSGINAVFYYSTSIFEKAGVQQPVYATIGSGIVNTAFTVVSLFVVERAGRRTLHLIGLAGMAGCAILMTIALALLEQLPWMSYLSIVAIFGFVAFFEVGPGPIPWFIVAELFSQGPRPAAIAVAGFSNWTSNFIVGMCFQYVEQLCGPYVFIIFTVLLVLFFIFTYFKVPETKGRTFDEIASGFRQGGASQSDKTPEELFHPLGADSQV

Row | Structure (SMILES) | inhibition [1] | inhibition [2] | inhibition [3]
1 | COc1cccc(O)c1CNCC(O)c1cccc(C(F)(F)F)c1 (stereo unspecified) | 0.43% | 0.5% | 0.29%
2 | CC[C@H]1CN2CC[C@H]1C[C@H]2[C@H](OC(=O)c1ccccc1)c1cc(C#N)nc2ccc(OC)cc12 | 1.81% | -0.58% | 0.6%
3 | CN(c1cc(NC(=O)c2ccc(F)cc2)ccn1)C1CCN(Cc2cccc(O)c2)CC1 | 2.68% | 4.98% | 6.32%
4 | O=C(/C=C/c1ccc(Cl)c(Cl)c1)N1CCC(CN2CCC(c3c[nH]c4cc(C(F)(F)F)ccc34)CC2)CC1 | 2.28% | 3.35% | -0.87%
5 | CC[C@H]1CN2CC[C@@H]1C[C@H]2[C@H](O)c1cc(-c2cc(Cl)cc(Cl)c2)nc2ccc(OC)cc12 | 2.83% | 2.24% | 1%
6 | Cc1cccc2[nH]cc(C3CCN(CC4CCC(NC(=O)/C=C/c5ccc(Cl)c(Cl)c5)CC4)CC3)c12 (stereo unspecified) | 0.63% | 6.74% | 0.15%
7 | COC(C(=O)OCCC1CCCN1C)(c1ccccc1)c1ccccc1 (stereo unspecified) | -0.93% | -0.75% | -4.58%
8 | COc1ccc(C[C@H]2NC[C@H](O)[C@H]2OC(C)=O)cc1 | 105% | 103% | 92.1%
9 | Cc1ccc(CC(C)NCC(O)c2cccc(C(F)(F)F)c2)cc1F (stereo unspecified) | 6.67% | 6.24% | 5.67%
10 | CC[C@H]1CN2CC[C@H]1C[C@H]2[C@H](O)c1cc(-c2ccc(SC)cc2)nc2ccc(OC)cc12 | 4.44% | 4.13% | 7.64%
11 | CC[C@H]1CN2CC[C@H]1C[C@H]2[C@H](O)c1cc(-c2ccc(F)cc2C)nc2ccc(OC)cc12 | 4.97% | 1.01% | 2.55%
12 | COc1c(F)cc(CC(C)NCC(O)c2cccc(Cl)c2)cc1F (stereo unspecified) | -0.28% | -0.81% | -3.56%
